# Compound activity from PubChem BioAssay.
# 3T3 cytotox – NIH 3T3 cell cytotoxicity. NIH 3T3 viability, CellTiter-Glo ATP luminescence, 48-72 h. Potency, µM (top dose mostly 96.7 µM), most hits filed as inhibitors. hit rate 4.3% among 94,000; also: nearly all actives have a fitted effect of over 55% in size
#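 Cytotoxicity is measured as loss of cellular ATP: NIH 3T3 cells (400/well) are exposed to compound for 48 or 72 hr at 37 °C, then CellTiter-Glo luminescence is imaged after 10 min at room temperature.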
# hNpr1 antagonist – blocks ANP-stimulated signaling of human Npr1 receptor; Potency, µM (highest dose often 46.3 µM), most hits filed as inhibitors; AID 1347048; hit rate 1.6% among 76,000; P16066; HEK293 hNpr1 GloSensor cGMP, ANP-stimulated luminescence; calls by dose curve; also: nearly all actives have a fitted effect of over 60% in size
#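 Compound pre-incubated 30 min at room temperature on GloSensor-loaded HEK293 cells stably carrying hNpr1 and the pGS-40F cGMP biosensor. Stimulation uses hNppA at 0.1 nM final; luminescence is taken at baseline and 20 min post-agonist.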
# HEK293 tox – kills HEK 293 cells; hit rate 6.6% among 94,000; Potency, µM (top dose mostly 115 µM), usual class: inhibitors; AID 1345083; HEK 293 viability, ATP luminescence (CellTiter-Glo), 48-72 h; also: nearly all actives have a fitted effect of over 60% in size
#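 qHTS cytotoxicity; HEK 293, 250 cells/well; compound pinned; 48 or 72 hr, 37 degree Celsius, 5% CO2, 95% humidity; CellTiter-Glo, 10 min RT; luminescence (ATP).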
# Luciferase inh – Photinus pyralis luciferase inhibition; Potency, µM (top dose mostly 115 µM), usual class: inhibitors; purified P. pyralis luciferase, luminescence, biochemical; P08659; hit rate 2.5% among 76,000; also: nearly all actives have a fitted effect of over 65% in size
# Target sequence (P08659 whole entry, looked up): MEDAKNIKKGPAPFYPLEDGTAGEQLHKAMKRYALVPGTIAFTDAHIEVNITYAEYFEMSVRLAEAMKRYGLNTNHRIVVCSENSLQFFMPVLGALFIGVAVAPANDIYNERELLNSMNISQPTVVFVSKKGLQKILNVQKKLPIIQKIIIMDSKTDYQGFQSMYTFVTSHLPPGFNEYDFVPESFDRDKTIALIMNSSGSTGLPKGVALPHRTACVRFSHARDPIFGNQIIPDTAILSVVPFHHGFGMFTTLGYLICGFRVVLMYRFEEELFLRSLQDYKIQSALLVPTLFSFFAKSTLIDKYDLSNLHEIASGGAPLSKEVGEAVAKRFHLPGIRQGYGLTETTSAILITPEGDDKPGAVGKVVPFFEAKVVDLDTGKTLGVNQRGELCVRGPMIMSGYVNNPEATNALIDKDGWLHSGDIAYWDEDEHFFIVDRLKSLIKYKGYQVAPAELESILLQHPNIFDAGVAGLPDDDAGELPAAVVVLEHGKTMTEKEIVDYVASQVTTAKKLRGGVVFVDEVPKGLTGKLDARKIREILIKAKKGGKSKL
#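 Luminescence read by CCD imaging after purified firefly luciferase (10nM final) was added to substrate buffer holding 10uM D-luciferin and 10uM ATP, pH 7.5, pre-dosed with compound.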
# A number is an active result; 0 = inactive; ? = inconclusive; - = no result shown; ! = a repeat was not active. In the library only some 11% were active in any assay of this set; here they are far more common. Unless noted, calls follow the shape of the dose curve; as a rule, active = well fitted curve in the direction sought with a large enough effect; inconclusive = small, poorly fitted or top-dose-only effect, or another doubt; inactive = no such curve, though single readings can be large; an effect the other way counts as inactive or inconclusive.
SMILES,3T3 cytotox,hNpr1 antagonist,HEK293 tox,Luciferase inh
COc1ccc(-n2c(=O)c(C(=O)N3CCC(c4ccccc4)CC3)nc3cccnc32)cc1,0,-,0,-
CC(C)C[C@@H]1N[C@H](C(=O)NC(C)C)Cc2cn(Cc3nccn3C)c3cccc1c23,79.4µM,0,?,0
CC1(C)[C@H](Cc2cc(CC3CCCCC3)on2)C[C@@H]1NS(C)(=O)=O,?,0,71µM,0
CC1(c2ccccc2)N(Cc2ccc(O)cc2)C(=O)OC12CCN(C(=O)c1cnccn1)CC2 (stereo not given),31.6µM,0,0,0
COc1ccc(-c2ccc3c(n2)CN(Cc2csc(C)n2)C(=O)CO3)cc1F,?,0,?,0
COc1ccc(CCNC(=O)c2nc3sccn3c2-c2cccnc2)cc1,0,-,0,-
CC(C)C(=O)NC1CCCN(c2ccnc3ccnn23)C1 (stereo not given),0,-,0,-
COc1cccc(N2C(=O)NC(=NC3CCCC3)C23CCCN(Cc2cccnc2)C3)c1 (stereo not given),?,-,0,-
CC(C)(C)c1ccc(-c2cc(C[C@H]3CNCC[C@H]3CC(=O)Nc3ccccc3)no2)cc1,?,0,?,0
CN1CCC2(C1)CN(CC1CC1)c1ccc(C(=O)NCCOc3ccccc3)cc12 (stereo not given),39.8µM,0,56.2µM,0
Cc1nn(-c2ccccc2)c2c1C(C)N(C1CCN(C(=O)c3ccc(F)cc3)CC1)C2=O (stereo not given),35µM!,-,?,-
O=C(NCCCO)C1CC(=O)N(c2n[nH]c3cc(Br)ccc23)C1 (stereo not given),?,0,?,?
O=C(NC1CCCCC1)N1CCC(c2nc(C3CCOCC3)no2)CC1,0,0,0,0
COc1ccc(-c2noc([C@@H]3CCCN3C(=O)c3cc(C)cc(C)c3)n2)cc1OC,?,0,31.6µM,0
O=C(c1cccc(Cl)c1)N1CCC(C(=O)N2CCC(N3CCOC3=O)CC2)CC1,0,-,0,-
Cc1ccc(-c2c(C(=O)NCc3ccccc3F)nc3sccn23)cc1,0,-,0,-
CNC(=O)c1cn2cc(-c3cccc(C(F)(F)F)c3)sc2n1,?,-,28µM,-
CCn1cc(-c2ccc(Cl)cc2)cc1C(=O)NCC(=O)OC,?,0,0,40µM
O=C1NC(=NC2CCCC2)C2(CCN(CC3CC3)C2)N1c1cccnc1 (stereo not given),?,-,0,-
Oc1ccccc1CN1C[C@H](O)C[C@H]1c1nc(-c2ccc(F)cc2)no1,?,0,?,?
O=C(O)Cn1ccc2cc(OCc3cccc(-c4ccc(F)c(Cl)c4)c3)cnc21,0,0,?,0
c1cnn(-c2ccc(-c3nc(C4CCOC4)no3)cc2)c1 (stereo not given),0,?,?,16µM
CC(C)c1nc(-c2ccc(OC3CCN(C(=O)c4ccoc4)C3)cc2)no1 (stereo not given),?,-,31.6µM,-
O=C(NCc1ccccc1)c1ccccc1OC1CN(Cc2cccc(F)c2F)C1,20µM,-,?,-
O=C1Nc2ccccc2CN(C/C=C/c2ccccc2)C12CCNC2 (stereo not given),25µM,-,?,-
SMILES,3T3 cytotox,hNpr1 antagonist,HEK293 tox,Luciferase inh
COCC1CN(C)CC12CCN(C(=O)Cc1cccc(Cl)c1)CC2 (stereo not given),?,0,35µM,0
CN(c1cc(=O)c2ccnc(-c3cncnc3)c2o1)C1CCOCC1,79µM,0,0,0
CCn1c(COc2ccc(C)nc2)nnc1C1CC(N)C1 (stereo not given),0,0,0,0
Cc1ccc2oc([C@H]3CCN(C(=O)C4CC4)C3)nc2c1,0,0,?,35µM
CCN1c2cc(C(=O)Nc3cccc(Br)c3)ccc2C(=O)N2CCCCCC21 (stereo not given),28.2µM,0,17.8µM,0
CN1CCC2(C1)CN(CC1CCOCC1)c1ccc(C(=O)Nc3ccccc3)cc12 (stereo not given),?,0,100µM,50.1µM
COc1ccc(-c2cc(N3CCC(NC(=O)c4cccc(OC(F)(F)F)c4)C3)n[nH]2)cc1 (stereo not given),?,0,40µM,0
COc1ccc(C(=O)NCCn2ccn3nc(-c4ccc(C)c(C)c4)cc3c2=O)cc1,0,0,?,?
COc1cccc(NC(=O)[C@@H]2C[C@@H](c3ccc(F)cc3)N(Cc3ccccc3)C2)c1,31.6µM,?,?,0
O=C(Nc1cc(-c2ccccn2)nn1-c1ccccc1)c1ccc2ccccc2n1,0,-,0,-
COc1ccc(CN2CCC3(Cc4ccccc4CNC3=O)C2)c(O)c1 (stereo not given),0,-,?,-
O=C(Nc1ccc(Cl)cc1Cl)c1cnn2ncccc12,0,0,?,0
COc1ncccc1-c1ncc2c(n1)OCCN(Cc1ccccc1)C2=O,?,0,0,0
O=C(Nc1ccccc1)N1CCC(Oc2ccccc2-c2nc(-c3ccccc3)no2)C1 (stereo not given),31.6µM,0,25.1µM,?
